Compound activity deposited in PubChem BioAssay by The Scripps Research Institute Molecular Screening Center.
MOR-DOR inv ag = inverse agonists of human mu-delta opioid receptor heterodimerization; P35372+P41143; cell-based MOR-DOR heterodimer luminescence, inverse agonism; inhibition, % at 9.3 µM; actives 0.21% (n = 340,000); AID 504357; in the data active means inhibition above about 22%, passing the limit was not always enough;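 further: 0% = cells with DMSO and 100% = wells without cells with DMSO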
Target sequence (P35372 whole entry, looked up): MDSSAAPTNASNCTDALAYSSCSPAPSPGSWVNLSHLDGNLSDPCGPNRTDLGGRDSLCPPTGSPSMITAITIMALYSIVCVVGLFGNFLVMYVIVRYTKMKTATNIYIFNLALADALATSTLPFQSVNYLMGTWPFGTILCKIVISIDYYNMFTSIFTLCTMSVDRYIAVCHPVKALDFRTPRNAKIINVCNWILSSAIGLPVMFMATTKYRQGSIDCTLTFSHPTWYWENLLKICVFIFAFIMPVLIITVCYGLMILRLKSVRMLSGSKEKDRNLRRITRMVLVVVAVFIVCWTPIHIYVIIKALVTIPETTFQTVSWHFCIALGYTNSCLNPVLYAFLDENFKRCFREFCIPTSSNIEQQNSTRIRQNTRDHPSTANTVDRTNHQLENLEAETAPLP
Target sequence (P41143 whole entry, looked up): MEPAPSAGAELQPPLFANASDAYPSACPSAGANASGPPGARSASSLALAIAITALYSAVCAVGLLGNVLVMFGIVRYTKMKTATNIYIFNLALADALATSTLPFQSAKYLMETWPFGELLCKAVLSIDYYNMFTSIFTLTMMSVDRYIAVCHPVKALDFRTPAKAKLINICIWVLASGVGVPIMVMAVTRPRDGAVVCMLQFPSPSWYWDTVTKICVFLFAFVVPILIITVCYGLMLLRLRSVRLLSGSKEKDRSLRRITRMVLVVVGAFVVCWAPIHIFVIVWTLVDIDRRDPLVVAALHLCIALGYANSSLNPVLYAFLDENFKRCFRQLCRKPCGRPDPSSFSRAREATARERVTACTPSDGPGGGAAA
HTR5A ag = activates human HTR5A in OPRM1-OPRD1 agonist counter-screen | P47898 | HTR5A agonist assay, luminescence, cell-based | activation, % at 9.3 µM | actives 0.61% (n = 340,000) | AID 504692; in the data active means activation mostly above about 9.5%, no sharp cut-off; inactive means mostly below about 7.6%;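 further: 0% = cells with vehicle only and 100% = reference agonist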
MOR-DOR ag = OPRM1-OPRD1 heterodimerization agonism; actives 0.3% (n = 340,000); activation, % at 9.3 µM; cells, luminescence; P35372+P41143; in the data active means activation above about 18%;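 further: 0% = vehicle-treated cells and 100% = reference agonist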
HTR5A inv ctr = inverse agonist of human HTR5A in OPRM1-OPRD1 counter-screen. HTR5A cell line, luminescence, inverse agonism. AID 504634. actives 0.083% (n = 340,000). inhibition, % at 9.3 µM; in the data active means inhibition mostly above about 23%, no sharp cut-off; inactive means mostly below about 18%;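 further: 0% = cells with DMSO and 100% = no-cell wells with DMSO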
OPRM1-D1 inv cf = confirmation of human OPRM1-OPRD1 heterodimerization inverse agonists. shares compounds with MOR-DOR inv ag. cells expressing OPRM1/OPRD1 heterodimer, luminescence. inhibition, % at 9.3 µM. actives 20% (n = 580). AID 504900; in the data active means inhibition above about 32%;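 further: 0% = cells with DMSO and 100% = wells lacking cells with DMSO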
HTR5A inv count = counter-screen for OPRM1-OPRD1 inverse agonists: human HTR5A inverse agonism. shares compounds with MOR-DOR inv ag. inhibition, % at 9.3 µM. HTR5A-expressing cells, luminescence. 580 tested, under 10 active; call rule not given here;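 further: 0% = cells with DMSO and 100% = no-cell wells with DMSO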
Active calls of the source: *; i = inactive; x = not tested or not shown. Sampled rows, rich in hits. Any-hit rate of the full collection: about 1.1%.

SMILES	MOR-DOR inv ag	HTR5A ag	MOR-DOR ag	HTR5A inv ctr	OPRM1-D1 inv cf	HTR5A inv count
Cc1ccc2c(c1)C(=O)C(=O)N2c1ccc(Cl)cc1	58*	1	-10	24	14	-3
Cc1ccc(C(=O)COC(=O)CNC(=O)Cc2ccccc2)cc1[N+](=O)[O-]	57*	-6	-14	29	-46	-25
COC(=O)c1sc2nc(C)nc(SCC(=O)C(C)(C)C)c2c1C	10	1	-2	-2	x	x
O=C1c2ccccc2-c2nc3ccccc3nc21	79*	-6	-16	10	-437	-10
O=C(CCC(=O)OCC(=O)c1ccc([N+](=O)[O-])cc1)Nc1ccccc1Cl	24	0	-4	-17	x	x
CC(C)Sc1nc2c(cnn2-c2ccc(Cl)cc2)c(=O)[nH]1	7	1	-1	-3	x	x
O=C(C1CCC1)N1CCCc2cc(S(=O)(=O)N3CCN(c4ccccc4)CC3)ccc21	-8	1	2	-19	x	x
ON1C(c2ccc(Cl)cc2Cl)N(O)[C@H]2CCCC[C@H]21 (stereo not given in full)	63*	-3	-11	7	i	0
O=C(O)C1=CC[C@@H](c2ccc(Cl)cc2)N(S(=O)(=O)c2ccc(Cl)cc2)[C@H]1c1ccccc1	5	-5	-1	-21	x	x
O=C(CCN1C(=O)/C(=C/c2ccccc2)SC1=S)NCCCN1CCOCC1	-14	8	2	-23	x	x
Cc1noc(C)c1CSc1nnc(-c2cccnc2)n1C1CCCCC1C (stereo not given)	13	5	-2	-1	x	x
O=C(CN1C(=O)C(=O)c2ccccc21)NC1CCCCC1	47*	-5	-10	12	48*	19
NC(N)=NS(=O)(=O)c1ccc(N=C2C(=O)Nc3ccccc32)cc1	53*	-8	-10	29	70*	16
O=C1C(=O)N(CCS(=O)(=O)c2ccccc2)c2ccccc21	58*	-1	-12	12	i	-14
Cc1ccc(C(=O)COC(=O)CCC(=O)Nc2cc(Cl)ccc2Cl)cc1[N+](=O)[O-]	52*	-13	-12	33	36*	10
CNC(=O)c1cc(C(=O)c2ccccc2Br)c[nH]1	16	-3	-3	10	x	x
CC1=C/C(=C(/c2cc(C)c(O)c(Br)c2)c2ccccc2S(=O)(=O)O)C=C(Br)C1=O	20	-5	-4	21	x	x
Cc1ccc(OCC(=O)N2N=C(c3ccncc3)CC2(O)C(F)(F)F)cc1C (stereo not given)	7	-1	-1	2	x	x
CN(C)c1nc(=NCc2ccco2)ss1	66*	-6	-13	22	-72	-49
Cc1cc(C(=O)OCC(=O)c2ccc(Cl)c([N+](=O)[O-])c2)c2cccc(C)c2n1	34*	-2	-7	3	-40	-9
COCCn1c(SCC(=O)NCc2ccccc2)nc2ccccc21	-21	3	3	-8	x	x
COc1ccc(NC(=O)c2nc(S(=O)(=O)Cc3cccc(C)c3)ncc2Cl)c(OC)c1	35*	3	-7	3	-338	-20
O=C(CCC(=O)OCC(=O)c1cccc([N+](=O)[O-])c1)NC1CCCCC1	62*	-5	-12	-19	-22	10
CCCCCC(=O)NNC(=S)NC(=O)c1ccccc1[N+](=O)[O-]	30*	-8	-6	-3	-140	11
Cc1nc2c3ccccc3n(CC(=O)c3ccc(F)cc3)c(=O)n2n1	31*	-8	-6	24	i	-19
SMILES	MOR-DOR inv ag	HTR5A ag	MOR-DOR ag	HTR5A inv ctr	OPRM1-D1 inv cf	HTR5A inv count
CCOC(=O)C(=O)NNc1ccc(C)cc1	31*	1	-6	-2	-1	19
COCCN(C(=O)CSc1nnc(-c2ccccc2F)n1N)c1c(N)n(Cc2ccccc2)c(=O)[nH]c1=O	29*	8	-7	-21	-28	5
CN(C)CCCN(C(=O)c1ccc(S(=O)(=O)N(C)C)cc1)c1nc2cc3c(cc2s1)OCO3	17	2	-3	-5	x	x
O=C(Cc1ccccc1)OCC(=O)c1cccc([N+](=O)[O-])c1	52*	0	-13	1	29	9
CCOC(=O)c1ccc(-n2c(N)c(C(=O)NCc3ccco3)sc2=S)cc1	30*	-2	-5	11	-290	-60
Cc1cnc(C(=O)OCC(=O)N2c3ccccc3CC2C)cn1 (stereo not given)	7	-1	-1	2	x	x
COc1cc([N+](=O)[O-])cc(/C=N/NC(=O)c2ccc(C)nc2)c1O	22*	-2	-4	8	i	-30
